# Screens as filed in PubChem BioAssay.
# In the library only some 3.8% were active in any assay of this set; here they are far more common.
# Bfl-1 A1 inh: caspase 3/7 activation in MEF A1-2A-BIM cells, primary screen, A1 inhibitor project, cell-based, luminescence, HTS; 330,000 tested, 0.066% active; AID 2462, 2010; caspase activation, % (no concentration beside the values); Caspase-Glo 3/7 luminescence, 3 h; percent of clofoctol response, vehicle zero;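 active = over half of replicate activation scores above 10%, or exactly half above 10 with the replicate mean above 10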
# 697 NFkB inh: inhibitors of PMA/ionomycin-induced NF-kB reporter, 697 cells, primary screen, B-cell NF-kB inhibitor project, cell-based, luminescence, uHTS; 697 B-cell NF-kB luciferase reporter, 16 h; inhibition, % at 4 µM; 330,000 tested, 0.33% active; AID 435022, 2010; in the data active = inhibition above about 35%
# NTR1 agonist: agonists of human NTR1, primary screen, imaging, U2OS cells, beta-arrestin-GFP, high content; 330,000 tested, 0.17% active; activation, % at 20 µM; NTR1-U2OS beta-arrestin-GFP spot imaging, agonist mode; AID 493036, 2011;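 active = activation at or above 40% of the spot to cytoplasm intensity ratio, with at least 20 cells analyzed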;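 note: 0% = DMSO without peptide and 100% = 100 nM NTR1 peptide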
# Target sequence (P30989 whole entry, looked up): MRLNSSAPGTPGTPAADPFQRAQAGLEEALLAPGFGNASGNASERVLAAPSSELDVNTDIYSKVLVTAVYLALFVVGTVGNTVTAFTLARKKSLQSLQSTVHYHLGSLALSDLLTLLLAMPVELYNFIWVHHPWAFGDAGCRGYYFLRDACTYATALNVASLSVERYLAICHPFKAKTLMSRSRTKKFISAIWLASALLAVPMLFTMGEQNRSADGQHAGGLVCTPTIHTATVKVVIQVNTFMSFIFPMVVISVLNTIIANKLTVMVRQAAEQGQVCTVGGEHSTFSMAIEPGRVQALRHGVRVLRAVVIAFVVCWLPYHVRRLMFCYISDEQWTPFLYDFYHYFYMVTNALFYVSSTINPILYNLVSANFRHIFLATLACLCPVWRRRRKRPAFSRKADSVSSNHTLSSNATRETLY
# Beta apoptosis: inhibitors of cytokine-induced beta cell apoptosis, primary screen, luminescence | INS-1E cytokine-induced death, ATP luminescence, 48 h; percent of positive-control rescue, neutral wells zero | protection from apoptosis, % (test concentration not listed) | 300,000 tested, 0.8% active | AID 435005, 2010;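 active = Every replicate reaches about 75%, or at least half do and their mean reaches it too, limit read from the data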;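 note: 0% = cytokine-treated negative control wells and 100% = positive control rescue; higher means more ATP so stronger rescue from cytokine killing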
# Jurkat NFkB inh: inhibitors of induced NF-kB luciferase reporter, primary screen, TCR NF-kB activation inhibitor project, cell-based, luminescence, uHTS; inhibition, % at 4 µM; 330,000 tested, 0.53% active; Jurkat, PMA/ionomycin-induced NF-kB luciferase reporter; in the data active = inhibition above about 50%
# Mdm2-MdmX inh: inhibitors of human Mdm2-MdmX association, primary screen, cell-based, luminescence, split luciferase, SaOS-2, uHTS; Protein Mdm4 (Homo sapiens) + E3 ubiquitin-protein ligase Mdm2 (Homo sapiens), …; SaOS-2 split-luciferase Mdm2/MdmX complementation; inhibition, % at 8 µM; 330,000 tested, 3% active; AID 485346, 2010;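 active = inhibition of at least 50% at 8 µM in the primary screen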
# Mdm2-MdmX conf: Mdm2-MdmX complex disruptors, retested hits, confirmation, luminescence, single concentration; shares compounds with Mdm2-MdmX inh; AID 489028, 2010; inhibition, % at 8 µM; Mdm2-MdmX binding, luminescent assay; 10,000 tested, 55% active; in the data active = inhibition above about 40%
# FLuc counter: full-length luciferase signal inhibition, confirmation, counter-screen for Mdm2/MdmX interaction inhibitor project, cell-based, single concentration, SaOS-2 | AID 504607, 2011 | inhibition, % at 8 µM | shares compounds with Mdm2-MdmX inh | 6,200 tested, 77% active | SaOS-2 full-length luciferase counterscreen, luminescence;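 active = mean inhibition at 8 µM reaching about 37%, which flags the compound as non-specific, limit read from the data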;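 note: p53-null SaOS-2 cells with luciferase driven by a doxycycline-inducible promoter; compound on cells about two nights before reading with doxycycline added after day one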
# Starred values were filed as active, the others as inactive; · = no result given.
SMILES,Bfl-1 A1 inh,697 NFkB inh,NTR1 agonist,Beta apoptosis,Jurkat NFkB inh,Mdm2-MdmX inh,Mdm2-MdmX conf,others
Cc1sc2nc(-c3ccccn3)[nH]c(=O)c2c1-c1ccccc1,-3,-62,8,61,-27,57*,31,
CCN(CC(=O)Nc1ccccc1OC)C(=O)c1ccc(NS(=O)(=O)c2ccc(C(C)=O)cc2)cc1,0,14,0,-10,7,25,·,
Cc1cc(C(=O)Nc2ccc3ccccc3c2)oc1C,-4,-174,2,12,-138,-159,·,
CCC(=O)NC1=C(Cl)C(=O)C(NC(=O)CC)=C(Cl)C1=O,·,-15,30,·,9,58*,44*,FLuc counter=7
Cc1ccc2sc(N(CCCN(C)C)C(=O)CCS(=O)(=O)c3ccccc3)nc2c1C,0,20,21,-3,12,60*,57*,FLuc counter=30
Cc1ccc(C)c(N2CCN(C(=O)c3nn(C)c4c3CS(=O)(=O)c3ccccc3-4)CC2)c1,0,-25,4,31,16,22,·,
CCn1c2ccccc2c2cc(/C=N/n3c(C)nnc3C)ccc21,1,0,4,·,9,60*,-7,
COc1cc(C(=O)OCC(=O)NC2CCCCC2)cc(OC)c1OC,1,5,0,1,-2,13,·,
COc1cc(/C=C2\SC(=S)N(CCC(=O)Nc3ccccc3)C2=O)cc(OC)c1OC,-1,14,14,7,6,-8,·,
O=C(NCc1ccncc1)c1cccc(S(=O)(=O)Nc2ccc(F)cc2)c1,·,-5,0,·,5,20,·,
N#Cc1ccccc1OCC(=O)NNC(=O)CCC1CCCC1,0,1,0,-9,-1,27,·,
COc1ccc2cc3c(N)nn(C(=O)c4ccc(F)cc4)c3nc2c1,-1,2,7,-28,22,82*,89*,FLuc counter=47*
O=c1cc(-c2ccccc2)[nH]n1-c1ccc([N+](=O)[O-])cc1,-5,-18,3,40,-2,55*,6,
O=C(O)CCCCCn1c(SCc2cc(=O)n3cc(Cl)ccc3n2)nc2ccsc2c1=O,0,-31,0,-13,3,13,·,
Fc1ccc(Nc2nc(N3CCOCC3)nc(N3CCOCC3)n2)cc1,0,-6,0,-6,-15,33,·,
CC(C)c1ccc(-c2nc3ccccc3s2)cc1,-8,-31,8,21,45,87*,88*,FLuc counter=36
C=CCn1c2ccccc2c2n[nH]c(=S)nc21,1,-2,0,·,-3,6,·,
